Shown are actives, neighbours in structure and some others; about 7.9% of the full set was active somewhere.
HT1080 IDH1KD tx: HT-1080 IDH1 knockdown cell toxicity (counter line). HT-1080 IDH1 knockdown viability, ATP luminescence, 48 h. Potency, µM (top dose mostly 46.1 µM), for inactives: at the highest dose activity, negative = toxicity, actives largely listed as cytotoxic. hit rate 2% among 360,000;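 further: 0% = DMSO wells and -100% = cell-free medium wells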
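Assay cells: HT-1080 with IDH1 knockdown, 750 per well, RPMI/5% FBS. Exposure: 48 h at 37 °C following 2 h pre-incubation. Read: CellTiter-Glo luminescence; fitted concentration-response, curve class assigned.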
MCF10A rereplic: DNA re-replication induction in MCF 10a cells; MCF 10A DNA re-replication, Hoechst nuclear intensity, 48 h; AID 624296; hit rate 2.9% among 350,000; Potency, µM (highest dose often 46.1 µM), inactives show top-dose activity, positive = re-replication, most hits filed as activators; further: % of control where 0% means no effect; nearly all actives have a fitted effect of over 50% in size
SW480 rerep: DNA re-replication induction in SW480 cells. AID 624297. Potency, µM (series often up to 46.1 µM), without a hit: at the top dose re-replication activation, actives largely listed as activators. SW480 DNA re-replication, Hoechst DNA content imaging, 48 h. hit rate 1.8% among 340,000; further: % of control where 0% means no effect; nearly all actives have a fitted effect of over 55% in size
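250 cells/well; 23 nL cpd via pin tool; 48 hr, 37 C, 5% CO2; Hoechst 40 min; imager read of total nuclear intensity, ex 405/em 500-530 nm.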
KB-3-1 tox: KB-3-1 parental cell cytotoxicity. KB-3-1 viability, CellTiter-Glo ATP luminescence, 72 h. Potency, µM (highest dose often 46.1 µM), most hits filed as cytotoxic. hit rate 1.4% among 400,000. AID 1347075; further: on the % scale 0 is the no-effect control and ±100 the full control effect; nearly all actives have a fitted effect of over 60% in size
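KB-3-1 cells, DMEM (no phenol red) + 10% FBS; compound by pin transfer, 72 h, 37 °C. Readout: CellTiter-Glo luminescence after 10 min. Data normalized, curve-fitted.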
KB-V1 MDR tox: KB-V1 MDR subline cytotoxicity. KB-V1 MDR cells viability, CellTiter-Glo, 72 h. AID 1347076. hit rate 3.4% among 400,000. Potency, µM (doses to about 46.1 µM), actives largely listed as cytotoxic; further: on the % scale 0 is the no-effect control and ±100 the full control effect; nearly all actives have a fitted effect of over 60% in size
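Readout: CellTiter-Glo luminescence, 10 min after addition. Cells: KB-V1 MDR subline, 72 h at 37 degrees C with compound. Analysis: corrected, normalized data fitted to concentration-effect curves.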
HT1080NT lethal: kills 2HG-producing HT-1080-NT fibrosarcoma cells. Potency, µM (titrated, usually from 46.1 µM), inactives show at the top dose activity, negative = less viability, actives largely listed as cytotoxic. hit rate 1.6% among 360,000. HT-1080-NT fibrosarcoma viability, CellTiter-Glo ATP luminescence, 48 h;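 further: NT is the 2HG producing partner of a matched IDH1 knockdown line; 0% = DMSO-treated cells and -100% = media-only wells without cells; nearly all actives have a fitted effect of over 55% in size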
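Viability by CellTiter-Glo luminescence after 48 h compound exposure at 37C of HT-1080-NT cells (750/well, RPMI, 5% FBS). % activity scaled between DMSO wells and medium-only wells, then curve-fitted and categorized by curve class.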
Active calls of the source: *; ! = repeats disagree; [ ] = remark or other dose. The call rests on the fitted dose curve; in most records, active means well fitted curve in the direction sought with a large enough effect; inconclusive means small, poorly fitted or top-dose-only effect, or another doubt; inactive means no such curve, though single readings can be large; an effect the other way counts as inactive or inconclusive. Potency means the concentration at half of the fitted maximal effect.

Screening COC(=O)c1ccc(N2C(=O)Cc3cc(OC)c(OC)cc3C2c2ccc(F)cc2)cc1 (centres undefined) returned KB-3-1 tox inactive and KB-V1 MDR tox inactive.
For c1ccc(N2CCN(Cc3cnc(N4CCOCC4)s3)CC2)cc1 the results were HT1080 IDH1KD tx -12.0%, MCF10A rereplic inconclusive, SW480 rerep 2.8%, KB-3-1 tox inactive, KB-V1 MDR tox 13µM* and HT1080NT lethal -11.7%.
Screening CC(=O)c1ccc(N2C(=O)N(Cc3ccccc3C#N)c3ccccc3S2(=O)=O)cc1 returned KB-3-1 tox inactive and KB-V1 MDR tox inactive.
For COC(=O)c1ccc(-c2nc3ccc(C)cc3o2)cc1 the results were HT1080 IDH1KD tx inconclusive, MCF10A rereplic inconclusive, SW480 rerep 7.31µM*, KB-3-1 tox inconclusive, KB-V1 MDR tox inconclusive and HT1080NT lethal -9.5%.
COc1cccc(N/C(SCc2cccc([N+](=O)[O-])c2)=C(/C#N)C(N)=O)c1 was read as HT1080 IDH1KD tx 16.4µM*, MCF10A rereplic inconclusive, SW480 rerep inconclusive, KB-3-1 tox inactive, KB-V1 MDR tox inconclusive and HT1080NT lethal inconclusive.
For CS(=O)(=O)N(CC(=O)N/N=C/c1cc2c(cc1Br)OCO2)c1ccccc1Br the results were HT1080 IDH1KD tx -12.1%, MCF10A rereplic 1.2%, SW480 rerep -5.7%, KB-3-1 tox inconclusive, KB-V1 MDR tox 18.4µM* and HT1080NT lethal -2.2%.
O=C(NCCOc1ccccc1F)c1cccc(S(=O)(=O)N2CCN(c3ccccc3)CC2)c1 was read as HT1080 IDH1KD tx -2.3%, MCF10A rereplic -0.3%, SW480 rerep inconclusive, KB-3-1 tox inactive, KB-V1 MDR tox 13µM* and HT1080NT lethal -2.9%.
`Cc1cccc(SCC(=O)Nc2ccccc2[N+](=O)[O-])c1` gave HT1080 IDH1KD tx -4.5%, MCF10A rereplic 4.9%, SW480 rerep 4.9%, KB-3-1 tox inactive, KB-V1 MDR tox inactive and HT1080NT lethal 8.9%.
For Cc1cc(C)nc(SCc2ccc(C(=O)N/N=C/c3cccc(O)c3O)cc2)n1 the results were HT1080 IDH1KD tx 2.31µM*, MCF10A rereplic inconclusive, SW480 rerep inconclusive, KB-3-1 tox inconclusive, KB-V1 MDR tox inconclusive and HT1080NT lethal inconclusive.
C/C(=N\NC(=O)c1c(Cl)c(C)nn1C)c1ccc(NC(=O)COc2ccc(Cl)cc2C)cc1 was read as HT1080 IDH1KD tx 3.6%, MCF10A rereplic 20.6µM*, SW480 rerep -1.1%, KB-3-1 tox inactive, KB-V1 MDR tox inactive and HT1080NT lethal 0.9%.
`O=C(COc1cccc(C(F)(F)F)c1)NCC(c1ccco1)N1CCCC1` (centres undefined) gave HT1080 IDH1KD tx -11.3%, MCF10A rereplic 20.3%, SW480 rerep -1.5%, KB-3-1 tox inactive, KB-V1 MDR tox inactive and HT1080NT lethal -1.2%.
O=C1c2cccc(OCC(=O)N3CCCc4ccccc43)c2CCN1Cc1ccc(F)cc1 was read as HT1080 IDH1KD tx -25.0%, MCF10A rereplic 14.6µM*, SW480 rerep 10.3%, KB-3-1 tox inconclusive, KB-V1 MDR tox 9.2µM* and HT1080NT lethal -23.7%.
For C[n+]1ccc(C(c2c[nH]c3ccccc23)c2cc[n+](C)c3ccccc23)c2ccccc21 the results were KB-3-1 tox 1.46µM* and KB-V1 MDR tox inactive.
For Cc1cccn2c(=O)c(/C=C(\C#N)C(=O)NC3CCS(=O)(=O)C3)c(N3CCC(C)CC3)nc12 (centres undefined) the results were HT1080 IDH1KD tx 1.7%, MCF10A rereplic 5.8µM*, SW480 rerep 8.2µM*, KB-3-1 tox inactive, KB-V1 MDR tox inactive and HT1080NT lethal 0.7%.
`COC(=O)c1sc(N)c(C(=O)OC)c1COC(=O)c1c(C)noc1C` gave HT1080 IDH1KD tx 6.31µM*, MCF10A rereplic 9.2µM*, SW480 rerep 2.91µM*, KB-3-1 tox 5.17µM*, KB-V1 MDR tox 5.17µM* and HT1080NT lethal 7.08µM*.
O=C1NC(c2ccc3c(c2)OCO3)Nc2ccccc21 (centres undefined) was read as HT1080 IDH1KD tx 5.3%[9.24 µM], MCF10A rereplic inconclusive, SW480 rerep inconclusive, KB-3-1 tox inconclusive, KB-V1 MDR tox inconclusive and HT1080NT lethal inconclusive.
COc1ccccc1CNC(=O)CSc1ncc2c(n1)-c1cc(Cl)ccc1N(Cc1ccccc1)S2(=O)=O was read as KB-3-1 tox inactive and KB-V1 MDR tox inactive.
For Cc1ccc(C)c(N2CCN(C(=O)CCn3c(=O)[nH]c4ccccc4c3=O)CC2)c1 the results were KB-3-1 tox inactive and KB-V1 MDR tox inactive.
Cc1cccc(CN2CCc3c(OCC(=O)NCc4ccco4)cccc3C2=O)c1 was read as HT1080 IDH1KD tx -10.9%, MCF10A rereplic 3.5%, SW480 rerep 7.5%, KB-3-1 tox inactive, KB-V1 MDR tox 14.6µM* and HT1080NT lethal -5.5%.
Screening COc1ccc(C(=O)C2CCCN(Cc3cccn3-c3ccccn3)C2)c(OC)c1 (centres undefined) returned HT1080 IDH1KD tx 14.6µM*, MCF10A rereplic 28.4%, SW480 rerep 5.8%, KB-3-1 tox inactive, KB-V1 MDR tox inconclusive and HT1080NT lethal 6.51µM*.
`COc1cc(C(=O)NCCOc2cc(C)cc(C)c2)c(Br)c(OC)c1OC` gave HT1080 IDH1KD tx -21.0%[9.24 µM], MCF10A rereplic inconclusive, SW480 rerep inconclusive, KB-3-1 tox inactive, KB-V1 MDR tox 10.3µM* and HT1080NT lethal inconclusive.
For CC(O)(c1cccnc1)c1nc(-c2ccc3c(c2)OCO3)cs1 (centres undefined) the results were HT1080 IDH1KD tx -19.3%, KB-3-1 tox inactive, KB-V1 MDR tox inconclusive and HT1080NT lethal 4.2%.
Screening CCN(CC)c1ccc(C(=O)NNC(=O)Cn2c(=O)cnc3ccccc32)cc1 returned HT1080 IDH1KD tx -0.6%, KB-3-1 tox inactive, KB-V1 MDR tox inactive and HT1080NT lethal 12.7%.
COc1ccc2cc(-c3cc(C(=O)OCC(=O)NC4CCS(=O)(=O)C4)c4ccccc4n3)ccc2c1 (centres undefined) was read as HT1080 IDH1KD tx 10.3µM*, MCF10A rereplic 7.31µM*, SW480 rerep inconclusive, KB-3-1 tox inactive, KB-V1 MDR tox inactive and HT1080NT lethal inconclusive.

Compound activity deposited in PubChem BioAssay by National Center for Advancing Translational Sciences (NCATS).
